High-throughput results: PubChem BioAssay, National Center for Advancing Translational Sciences (NCATS)
This is a sample that favours compounds with a hit; in the whole collection about 2.3% have one here.
TRPV1 agonist: human TRPV1 agonism. Q8NER1. 320,000 tested, 0.19% active. activation, % at 8.33 µM. AID 540275. TRPV1-expressing cells, Fluo-8 calcium influx, agonist mode; in the data active means activation above about 80%; inconclusive means between about 30% and that limit; further: 0% is about no effect
Target sequence (Q8NER1 whole entry, looked up): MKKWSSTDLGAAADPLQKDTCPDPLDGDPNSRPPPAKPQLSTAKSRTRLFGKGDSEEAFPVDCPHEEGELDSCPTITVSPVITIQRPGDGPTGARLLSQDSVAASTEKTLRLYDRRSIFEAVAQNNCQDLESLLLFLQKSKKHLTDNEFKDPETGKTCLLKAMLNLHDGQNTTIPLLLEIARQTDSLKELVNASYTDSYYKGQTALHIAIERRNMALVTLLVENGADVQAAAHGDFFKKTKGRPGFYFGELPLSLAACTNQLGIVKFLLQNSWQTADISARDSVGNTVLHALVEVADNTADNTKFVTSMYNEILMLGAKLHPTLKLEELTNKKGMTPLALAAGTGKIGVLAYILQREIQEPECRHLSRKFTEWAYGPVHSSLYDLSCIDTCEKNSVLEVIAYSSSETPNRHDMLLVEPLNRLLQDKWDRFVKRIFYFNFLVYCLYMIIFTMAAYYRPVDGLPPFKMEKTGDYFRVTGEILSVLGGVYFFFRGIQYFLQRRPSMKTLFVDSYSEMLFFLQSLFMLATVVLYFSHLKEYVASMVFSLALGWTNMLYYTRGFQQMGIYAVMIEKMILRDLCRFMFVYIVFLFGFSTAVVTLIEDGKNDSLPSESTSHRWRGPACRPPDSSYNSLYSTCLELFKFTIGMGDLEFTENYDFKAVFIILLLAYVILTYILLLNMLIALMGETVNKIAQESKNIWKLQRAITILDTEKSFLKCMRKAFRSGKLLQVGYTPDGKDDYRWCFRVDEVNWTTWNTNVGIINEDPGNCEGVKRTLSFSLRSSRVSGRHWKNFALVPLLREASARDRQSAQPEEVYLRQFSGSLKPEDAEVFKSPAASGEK
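Fluo-8 calcium influx in TRPV1-expressing cells, kinetic read (ex 480/em 520 nm). Compound added and read 3 min for agonist activity, followed by capsaicin at EC20 final and 2 min further read for enhancement.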
Giardia kill: kills Giardia lamblia; activity change, % at 7.66 µM, hits read low; 340,000 tested, 0.15% active; Giardia lamblia trophozoite viability; in the data active means activity change below about -80%; inconclusive means between about -30% and that limit;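 further: parasites exposed to compound for two days anaerobically before the ATP read; on the % scale 0 is the no-effect control and ±100 the full control effect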
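Luminescent ATP signal served as the viability read-out, measured 15-30 min after adding ATP detection reagent to trophozoites that had been incubated with compounds for 48 hrs at 37 deg C anaerobically at 100 cells/well.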
FUS suppressor: FUS proteinopathy suppression in yeast. S. cerevisiae FUS-expressing, growth rescue, OD600, 24 h. Potency, µM (doses to about 76.6 µM), usual class: activators. 390,000 tested, 0.24% active;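 further: potency means the concentration at half of the fitted maximal effect; plate controls were DMSO vehicle for no effect and reference control for full effect; nearly all actives have a fitted effect of over 55% in size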
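Galactose (2%) drives FUS expression in yeast precultured in raffinose; seeding density OD 0.005. Test compounds incubated 24hr at 30C and 99% humidity before absorbance at 600 nm was measured.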
ELG1 DNA repair: blocks ELG1-dependent DNA repair in HEK293T cells; HEK293T ELG1-luciferase reporter, luminescence, 16 h; DNA damage induced by 5-fluorouridine; Potency, µM (titrated, usually from 46.1 µM), for the others: top-dose activity change, negative = inhibition, most hits filed as inhibitors; 330,000 tested, 2.3% active; further: potency means the concentration at half of the fitted maximal effect; on the % scale 0 is the no-effect control and ±100 the full control effect; nearly all actives have a fitted effect of over 55% in size
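Luminescence from the luciferase reporter, measured 30 min after ONE-Glo reagent at room temperature, was the read-out. Beforehand, 2,000 cells per well were exposed for 16 hr at 37 °C to 5-fluorouridine together with compound or vehicle.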
TRPV1 potentiator: potentiators of human vanilloid receptor 1 (TRPV1); 320,000 tested, 0.02% active; potentiation, % at 8.33 µM; TRPV1-expressing cells, Fluo-8 calcium influx, capsaicin EC20 potentiation; in the data active means potentiation above about 80%; inconclusive means between about 30% and that limit; further: 0% is about no effect
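Fluo-8 calcium influx in TRPV1-expressing cells, kinetic read (ex 480/em 520 nm). Compound added and read 3 min for agonist activity, followed by capsaicin at EC20 final and 2 min further read for enhancement.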
Numbers without * were called inactive; i = inactive; u = inconclusive; x = no result given. Unless noted, the call rests on the fitted dose curve; in most records, active means well fitted curve in the direction sought with a large enough effect; inconclusive means small, poorly fitted or top-dose-only effect, or another doubt; inactive means no such curve, though single readings can be large; an effect the other way counts as inactive or inconclusive.

SMILES | TRPV1 agonist | Giardia kill | FUS suppressor | ELG1 DNA repair | TRPV1 potentiator
CCCOC(=O)c1cccc(Nc2nc(-c3cccnc3)nc3ccccc23)c1 | -4 | 18 | i | 13µM* | u
Cc1sc2ncn(CC(=O)N3CCN(c4ccccc4)CC3)c(=O)c2c1S(=O)(=O)N1CCC(C)CC1 | x | x | 25µM* | x | x
CCOC(=O)c1cc(C)n(CC2CCC(C(=O)Nc3ccc(C(=O)OC)cc3)CC2)c1C (configuration not stated) | x | x | i | x | x
CCN1c2ccccc2-c2nc(SCC(=O)NCc3ccccc3)ncc2S1(=O)=O | x | x | i | x | x
CCC(C)NS(=O)(=O)c1ccc(S(=O)(=O)N(CC(=O)Nc2ccccc2)Cc2ccco2)cc1 (configuration not stated) | -1 | 5 | i | 18µM* | 23
O=C(Nc1nn(Cc2ccc(Cl)cc2)cc1Br)c1ccc(COc2ccccc2Cl)o1 | 0 | 3 | i | 18µM* | 14
Cc1ccccc1-n1nc(C(=O)c2cccs2)cc(-c2nc3ccccc3[nH]2)c1=N | 4 | 29 | u | 13µM* | 5
Cc1nc2cccnc2n1-c1cccc(C(=O)NCc2ccc(OC(C)C)cc2)c1 | x | x | i | x | x
COc1cccc(/C=N/Nc2nc3ccccc3n3cnnc23)c1 | 0 | 18 | i | u | 5
COc1ccc(N2CCN(C(=O)C3Cc4ccccc4N3C(C)=O)CC2)cc1 (configuration not stated) | x | x | i | x | x
CCCCn1c(Oc2ccc(C(=O)OC)cc2)nc2c1c(=O)n(C)c(=O)n2C | 2 | 2 | i | 21µM* | -11
CCN(CC)S(=O)(=O)c1cccc(-c2nnc(SCc3ncc(-c4ccccc4)o3)n2C)c1 | 7 | 8 | i | 21µM* | -10
O=C(Cn1cc(C(F)(F)F)ccc1=O)N/N=C/c1ccccc1O | 1 | 5 | i | 18µM* | 2
CCc1nc2c(OCCC3CCCCC3)cccn2c1N(C)C(=O)c1ccncc1 | x | x | i | x | x
Cc1c(Cl)ccc2c(C(=O)NCCN3CCCCC3)cc(-c3ccccn3)nc12 | 4 | -12 | u | u | u
CCOC(=O)c1cc2c(=O)n3ccccc3nc2n(Cc2ccco2)c1=NC(=O)c1cccnc1 | -2 | 7 | 32µM* | u | -5
CCc1ccccc1NC(=O)CCn1cccn1 | x | x | i | x | x
COc1ccc([C@H]2CC(=O)C=C(c3cccc(Br)c3)C2)cc1OC | x | 2 | u | 18µM* | x
CCOc1ccc(CN2C(=O)c3ccccc3Sc3ccc(C(=O)NCc4ccc(C)cc4)cc32)cc1 | 2 | 4 | i | x | 23
CN1CCN(C(=O)c2cnn(-c3ccc(F)cc3F)c2C2CCN(C(=O)OC(C)(C)C)CC2)CC1 | x | x | i | x | x
COc1ccc(OC)c(NC(=O)CN2CCC(NC(=O)c3ccccc3C)CC2)c1 | -2 | -25 | i | u | 28
COc1ccc2[nH]c(=O)c(CN(Cc3cccs3)C(=S)Nc3cccc(C)c3)cc2c1 | -2 | -4 | x | 5.8µM* | -5
CCOC(=O)C1(Cc2cccc(F)c2)CCN(Cc2ccc(COC)o2)CC1 | 7 | 1 | i | 23µM* | -16
O=C1c2ccccc2C(=O)c2c(Nc3ccc(CCO)cc3)ccc(O)c21 | 10 | 5 | i | 15µM* | -3
CCOC(=O)c1c(C)c(-c2ccccc2)n(CC(=O)Nc2cc(C)ccc2OC)c1C | x | x | i | x | x
SMILES | TRPV1 agonist | Giardia kill | FUS suppressor | ELG1 DNA repair | TRPV1 potentiator
Cc1cc(NC(=O)CN(C)S(=O)(=O)c2ccc3c(c2)CCCC(=O)N3)ccc1Br | x | x | i | x | x
CCc1nc2ccccc2n(CCOCCn2c(=O)c(CC)nc3ccccc32)c1=O | 2 | -4 | i | 23µM* | -9
CSc1ccccc1NC(=O)CN(C)C(=O)c1ccc(NC(=O)c2cccs2)cc1 | -2 | u | i | 21µM* | 11
Cc1ccc(-c2noc(COc3ccc(Br)c(C)c3)n2)cc1 | x | x | i | x | x
CCc1ccc(C(C)NC(=S)NCc2ccc(F)cc2)cc1 (configuration not stated) | u | 6 | i | -6% | -1
COC(=O)[C@]12C[C@H](CC(=O)N3CCN(C(=O)C4CC4)CC3)C(=O)N(Cc3ccco3)C1=C[C@H](C1CCCC1)O[C@@H]2C | x | x | i | x | x
CCn1nc(C(=O)Nc2ccc(S(=O)(=O)Nc3nccs3)cc2)c2ccccc2c1=O | 4 | 12 | 25µM* | 1% | 10
